Source: PubChem (several laboratories)
A selection: hits, their analogues and other compounds. The true share with any hit is near 1.8%.
GRK2 inh: human GRK2 inhibition via aptamer displacement; 330,000 tested, 0.59% active; inhibition of aptamer binding, % at 10 µM; bead flow cytometry, FAM-aptamer displacement from GRK2; AID 488847;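 active means inhibition of aptamer binding above 40%, roughly 3 SD of noise, on plates passing a quality check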;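 further: median bead fluorescence of bound FAM aptamer so fluorescent compounds give negative values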
PKD1 inh: PKD1 (human) kinase inhibition | Q15139 | PKD1 kinase fluorescence polarization assay | inhibition, % (no concentration beside the values) | 200,000 tested, 0.056% active | AID 797
Target sequence (Q15139 whole entry, looked up): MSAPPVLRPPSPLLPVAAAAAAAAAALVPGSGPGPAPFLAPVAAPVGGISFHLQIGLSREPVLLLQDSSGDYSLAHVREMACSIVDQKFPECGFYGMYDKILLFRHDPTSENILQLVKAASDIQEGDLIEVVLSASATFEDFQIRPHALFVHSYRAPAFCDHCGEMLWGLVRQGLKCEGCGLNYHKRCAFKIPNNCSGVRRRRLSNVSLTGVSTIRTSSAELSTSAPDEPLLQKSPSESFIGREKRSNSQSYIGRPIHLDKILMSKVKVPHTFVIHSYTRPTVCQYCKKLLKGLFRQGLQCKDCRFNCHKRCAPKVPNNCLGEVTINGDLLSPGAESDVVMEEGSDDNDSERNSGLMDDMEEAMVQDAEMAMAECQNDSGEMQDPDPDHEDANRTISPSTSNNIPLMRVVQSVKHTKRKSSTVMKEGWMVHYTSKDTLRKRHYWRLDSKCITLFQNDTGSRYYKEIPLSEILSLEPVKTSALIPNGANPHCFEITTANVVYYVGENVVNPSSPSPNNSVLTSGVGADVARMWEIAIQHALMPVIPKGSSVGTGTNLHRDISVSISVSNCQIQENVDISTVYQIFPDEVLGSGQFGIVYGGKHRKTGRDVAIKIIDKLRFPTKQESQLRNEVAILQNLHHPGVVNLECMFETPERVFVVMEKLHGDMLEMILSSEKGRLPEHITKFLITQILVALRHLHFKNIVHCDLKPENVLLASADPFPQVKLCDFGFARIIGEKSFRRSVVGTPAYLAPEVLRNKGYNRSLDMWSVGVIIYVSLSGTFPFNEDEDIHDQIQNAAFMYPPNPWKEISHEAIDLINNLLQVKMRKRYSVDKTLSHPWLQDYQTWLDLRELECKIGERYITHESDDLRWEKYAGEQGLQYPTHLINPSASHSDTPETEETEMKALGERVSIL
VLA-4 inh: inhibition in a human VLA-4 binding assay; VLA-4 expressing cells, ligand binding flow cytometry; inhibition, % (about 7 µM as worked out from the volumes in the protocol); 330,000 tested, 0.2% active; AID 2557
DSG3 Ab inh: inhibitors of pemphigus antibody binding to human desmoglein-3. 310,000 tested, 0.48% active. DSG3-coupled beads, scFv-anti-DSG3-GFP binding, flow cytometry; stronger effect = lower value. P32926. binding (percent of control), % at 10 µM;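 active means binding more than 3 SD below its plate's average and above zero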;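 further: hits lower antibody fragment binding to DSG3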
LANA-H2B inh: blocks KSHV LANA binding to histone H2A/H2B; 320,000 tested, 0.6% active; inhibition, % (concentration not given with the values); cell-free LANA-H2A/H2B peptide, fluorescence polarization; in the data active means inhibition mostly above about 10%, no sharp cut-off; inactive means mostly below about 6.7%
HDAC3 inh: human HDAC3 inhibition; O15379; recombinant HDAC3, fluorogenic peptide/trypsin coupled, fluorescence; inhibition, % at 8.3 µM; 320,000 tested, 0.15% active; in the data active means inhibition above about 26%, passing the limit was not always enough
A number is an active result. Unless noted, no stated cut-off is given here; in the data, active means inhibition above about 50%; inactive means the rest.

`C/C(=N/Nc1ccc(C(=O)c2c(C)cc3ccccn23)cc1[N+](=O)[O-])c1ccc(O)cc1` gave DSG3 Ab inh inactive.
`Cc1ccc(OCCN(C)C(=O)c2cc(COc3ccc(F)cc3F)on2)cc1` gave GRK2 inh inactive, VLA-4 inh inactive, DSG3 Ab inh inactive, LANA-H2B inh 173 and HDAC3 inh inactive.
COc1ccc(OC)c(CC(=O)Nc2cc(S(=O)(=O)N3CCCCC3)ccc2C)c1 was read as GRK2 inh inactive, VLA-4 inh inactive, DSG3 Ab inh inactive, LANA-H2B inh 71 and HDAC3 inh inactive.
Screening O=C(CCN1CCCCO1)N1CCCC(N2CCN(c3ccc(F)cc3)CC2)C1 (centres undefined) returned GRK2 inh inactive, VLA-4 inh inactive, DSG3 Ab inh inactive, LANA-H2B inh 13 and HDAC3 inh inactive.
For CC(=O)C1=C(O)CC(c2ccccc2)CC1=NCCc1c(C)[nH]c2ccc(C)cc12 (centres undefined) the results were GRK2 inh inactive, PKD1 inh inactive, VLA-4 inh inactive, DSG3 Ab inh -12, LANA-H2B inh inactive and HDAC3 inh inactive.
`N#Cc1ccc(C(=O)NCC2CCCCC2)cc1` gave GRK2 inh inactive, VLA-4 inh inactive, DSG3 Ab inh inactive, LANA-H2B inh inactive and HDAC3 inh inactive.
For Cn1cccc1CC(=O)NNC(=O)Nc1ccc(Cl)cc1 the results were GRK2 inh inactive, PKD1 inh inactive, VLA-4 inh inactive, DSG3 Ab inh inactive, LANA-H2B inh 76 and HDAC3 inh inactive.
For CC(C)(C)c1ccc(C(=O)NC(=S)NNC(=O)c2cccs2)cc1 the results were GRK2 inh inactive, PKD1 inh inactive, VLA-4 inh inactive, DSG3 Ab inh 81, LANA-H2B inh inactive and HDAC3 inh inactive.
For COc1cccc(-c2ncc3ccccc3c2COC(=O)c2cccc(Br)c2)c1 the results were GRK2 inh inactive, VLA-4 inh inactive, LANA-H2B inh inactive and HDAC3 inh inactive.
Cc1ccc(S(=O)(=O)N2CCC(C(=O)NCc3ccccc3Cl)CC2)cc1 was read as GRK2 inh inactive, PKD1 inh inactive, VLA-4 inh inactive, DSG3 Ab inh inactive, LANA-H2B inh 93 and HDAC3 inh inactive.
Screening O=C(N/N=C/c1cccs1)c1cc(-c2cccc3ccccc23)n[nH]1 returned GRK2 inh inactive, PKD1 inh inactive, VLA-4 inh inactive, DSG3 Ab inh inactive, LANA-H2B inh 17 and HDAC3 inh inactive.
Screening CC(NC(=O)c1ccccc1Cl)C(=O)OCc1cn2cc(Cl)ccc2n1 (centres undefined) returned GRK2 inh inactive, VLA-4 inh inactive, DSG3 Ab inh inactive, LANA-H2B inh inactive and HDAC3 inh inactive.
For O=C(COC(=O)c1ccc(Br)cc1)NCCC1=CCCCC1 the results were GRK2 inh inactive, PKD1 inh inactive, VLA-4 inh inactive, DSG3 Ab inh inactive, LANA-H2B inh inactive and HDAC3 inh inactive.
Screening CCOc1ccc(CC(=O)NNC(=S)NCCc2ccccc2)cc1 returned GRK2 inh inactive, PKD1 inh inactive, VLA-4 inh inactive, DSG3 Ab inh 66.2, LANA-H2B inh inactive and HDAC3 inh inactive.
For C[C@@]12C(=O)N(c3ccc(Br)cc3)C(=O)N1[C@@H]1c3ccccc3OC[C@@H]1[C@H]2c1ccccc1 the results were GRK2 inh inactive, VLA-4 inh inactive, DSG3 Ab inh inactive, LANA-H2B inh inactive and HDAC3 inh inactive.
CC(C)c1ccc(C(=O)CSc2ncn[nH]2)cc1 was read as GRK2 inh inactive, PKD1 inh inactive, VLA-4 inh inactive, DSG3 Ab inh inactive, LANA-H2B inh inactive and HDAC3 inh inactive.
O=C(NCC(=O)N1CCN(S(=O)(=O)/C=C/c2ccccc2)CC1)c1ccc(Cl)cc1 was read as GRK2 inh inactive, VLA-4 inh inactive, DSG3 Ab inh 73, LANA-H2B inh inactive and HDAC3 inh inactive.
For O=C(CCCN1CCC(O)(c2ccc(Cl)cc2)CC1)c1ccc(F)cc1 the results were GRK2 inh inactive, PKD1 inh inactive, VLA-4 inh inactive, DSG3 Ab inh 53, LANA-H2B inh inactive and HDAC3 inh inactive.
CC1Cc2ccccc2N1S(=O)(=O)c1cccc(C(=O)N2CCCCC2)c1 (centres undefined) was read as DSG3 Ab inh inactive.
For CN(C)c1cccc(C(=O)NNC(=O)CSc2ccccc2)c1 the results were GRK2 inh inactive, VLA-4 inh inactive, DSG3 Ab inh inactive, LANA-H2B inh inactive and HDAC3 inh inactive.
`CCN1C(=O)[C@H]2[C@H]3CN=C(SCc4ccc(C(=O)OC)cc4)N3[C@@](C)(C(=O)OC)[C@H]2C1=O` gave GRK2 inh inactive and DSG3 Ab inh inactive.
